Measured values: ChEMBL document CHEMBL2218924, “A broad activity screen in support of a chemogenomic map for kinase signalling research and drug discovery” (Biochem J, 2013)

Experiments:
[1] = biological target: Calcium/calmodulin-dependent protein kinase type 1 (Homo sapiens) (UniProt Q14012); conditions: at 1 µM
[2] = biological target: Calcium/calmodulin-dependent protein kinase type 1 (Homo sapiens) (UniProt Q14012); conditions: at 10 µM
[3] = biological target: Calcium/calmodulin-dependent protein kinase type II subunit beta (Homo sapiens) (UniProt Q13554); conditions: at 1 µM
Calcium/calmodulin-dependent protein kinase type II subunit beta (Homo sapiens), sequence (Q13554 whole entry): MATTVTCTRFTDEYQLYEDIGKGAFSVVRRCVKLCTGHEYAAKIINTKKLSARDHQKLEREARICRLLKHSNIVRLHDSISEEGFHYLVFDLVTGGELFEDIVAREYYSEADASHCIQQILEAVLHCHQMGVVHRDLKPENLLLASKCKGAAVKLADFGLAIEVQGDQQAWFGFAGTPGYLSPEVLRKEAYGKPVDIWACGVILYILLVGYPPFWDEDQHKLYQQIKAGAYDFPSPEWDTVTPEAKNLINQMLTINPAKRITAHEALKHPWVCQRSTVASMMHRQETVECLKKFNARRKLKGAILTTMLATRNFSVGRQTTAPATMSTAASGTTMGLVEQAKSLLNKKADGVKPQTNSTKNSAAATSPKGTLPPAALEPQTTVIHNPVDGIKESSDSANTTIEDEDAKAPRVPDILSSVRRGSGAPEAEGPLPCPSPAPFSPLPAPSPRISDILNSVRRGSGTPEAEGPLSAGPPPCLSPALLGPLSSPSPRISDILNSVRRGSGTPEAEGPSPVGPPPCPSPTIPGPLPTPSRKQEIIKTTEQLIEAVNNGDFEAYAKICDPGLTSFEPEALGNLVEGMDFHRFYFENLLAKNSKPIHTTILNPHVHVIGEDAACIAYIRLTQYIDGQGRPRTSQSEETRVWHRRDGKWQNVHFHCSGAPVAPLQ

[4] = biological target: Calcium/calmodulin-dependent protein kinase type II subunit beta (Homo sapiens) (UniProt Q13554); conditions: at 10 µM
[5] = biological target: Calcium/calmodulin-dependent protein kinase type II subunit gamma (Homo sapiens) (UniProt Q13555); conditions: at 1 µM
Calcium/calmodulin-dependent protein kinase type II subunit gamma (Homo sapiens), sequence (Q13555 whole entry): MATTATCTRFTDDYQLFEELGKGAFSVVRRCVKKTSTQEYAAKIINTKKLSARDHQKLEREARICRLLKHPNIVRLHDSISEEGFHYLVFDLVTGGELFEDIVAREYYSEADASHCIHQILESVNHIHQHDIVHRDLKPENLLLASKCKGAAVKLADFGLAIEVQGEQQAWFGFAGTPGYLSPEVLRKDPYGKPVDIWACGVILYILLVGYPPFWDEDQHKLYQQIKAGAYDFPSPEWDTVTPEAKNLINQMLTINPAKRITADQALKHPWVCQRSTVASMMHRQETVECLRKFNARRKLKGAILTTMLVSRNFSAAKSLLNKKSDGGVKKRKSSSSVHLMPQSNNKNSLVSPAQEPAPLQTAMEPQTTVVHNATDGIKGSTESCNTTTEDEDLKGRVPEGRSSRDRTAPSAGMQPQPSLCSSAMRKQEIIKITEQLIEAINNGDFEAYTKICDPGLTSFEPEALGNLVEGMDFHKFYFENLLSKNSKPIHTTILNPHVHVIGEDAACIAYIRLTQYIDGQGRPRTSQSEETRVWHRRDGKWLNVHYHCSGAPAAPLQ

[6] = biological target: Calcium/calmodulin-dependent protein kinase type II subunit gamma (Homo sapiens) (UniProt Q13555); conditions: at 10 µM
[7] = biological target: Calcium/calmodulin-dependent protein kinase type II subunit delta (Homo sapiens) (UniProt Q13557); conditions: at 1 µM
Calcium/calmodulin-dependent protein kinase type II subunit delta (Homo sapiens), sequence (Q13557 whole entry): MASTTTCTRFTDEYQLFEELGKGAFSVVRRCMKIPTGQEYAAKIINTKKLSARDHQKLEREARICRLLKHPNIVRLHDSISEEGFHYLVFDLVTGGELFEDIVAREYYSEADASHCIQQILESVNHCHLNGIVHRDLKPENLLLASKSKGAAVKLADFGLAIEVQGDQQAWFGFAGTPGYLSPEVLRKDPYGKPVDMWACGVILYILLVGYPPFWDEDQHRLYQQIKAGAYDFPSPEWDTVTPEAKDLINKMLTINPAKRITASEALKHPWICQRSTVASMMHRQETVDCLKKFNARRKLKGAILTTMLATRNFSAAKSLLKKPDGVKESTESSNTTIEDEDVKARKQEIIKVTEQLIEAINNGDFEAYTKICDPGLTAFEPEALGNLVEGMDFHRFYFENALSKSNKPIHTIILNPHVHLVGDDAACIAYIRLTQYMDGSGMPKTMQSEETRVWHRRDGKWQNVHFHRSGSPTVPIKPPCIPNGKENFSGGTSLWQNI

[8] = biological target: Calcium/calmodulin-dependent protein kinase type II subunit delta (Homo sapiens) (UniProt Q13557); conditions: at 10 µM
[9] = biological target: T1, Calcium/calmodulin-dependent protein kinase type IV (Homo sapiens) (UniProt Q16566); conditions: at 1 µM
T1 sequence (whole entry): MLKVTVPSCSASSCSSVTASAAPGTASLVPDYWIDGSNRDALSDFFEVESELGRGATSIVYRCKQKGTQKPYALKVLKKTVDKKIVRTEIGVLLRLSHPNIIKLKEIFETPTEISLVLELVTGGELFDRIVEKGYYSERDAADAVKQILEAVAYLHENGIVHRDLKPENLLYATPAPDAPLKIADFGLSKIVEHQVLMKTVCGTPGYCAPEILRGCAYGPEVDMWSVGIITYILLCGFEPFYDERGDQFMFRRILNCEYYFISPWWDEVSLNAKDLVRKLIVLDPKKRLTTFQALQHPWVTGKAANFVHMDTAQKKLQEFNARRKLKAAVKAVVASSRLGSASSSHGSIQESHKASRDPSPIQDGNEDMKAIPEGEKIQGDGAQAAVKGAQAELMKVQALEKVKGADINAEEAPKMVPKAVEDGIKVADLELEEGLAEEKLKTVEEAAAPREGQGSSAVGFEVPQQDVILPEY

[10] = biological target: T1, Calcium/calmodulin-dependent protein kinase type IV (Homo sapiens); conditions: at 10 µM
[11] = biological target: Death-associated protein kinase 1 (Homo sapiens) (UniProt P53355); conditions: at 10 µM
Death-associated protein kinase 1 (Homo sapiens), sequence (P53355 whole entry, looked up): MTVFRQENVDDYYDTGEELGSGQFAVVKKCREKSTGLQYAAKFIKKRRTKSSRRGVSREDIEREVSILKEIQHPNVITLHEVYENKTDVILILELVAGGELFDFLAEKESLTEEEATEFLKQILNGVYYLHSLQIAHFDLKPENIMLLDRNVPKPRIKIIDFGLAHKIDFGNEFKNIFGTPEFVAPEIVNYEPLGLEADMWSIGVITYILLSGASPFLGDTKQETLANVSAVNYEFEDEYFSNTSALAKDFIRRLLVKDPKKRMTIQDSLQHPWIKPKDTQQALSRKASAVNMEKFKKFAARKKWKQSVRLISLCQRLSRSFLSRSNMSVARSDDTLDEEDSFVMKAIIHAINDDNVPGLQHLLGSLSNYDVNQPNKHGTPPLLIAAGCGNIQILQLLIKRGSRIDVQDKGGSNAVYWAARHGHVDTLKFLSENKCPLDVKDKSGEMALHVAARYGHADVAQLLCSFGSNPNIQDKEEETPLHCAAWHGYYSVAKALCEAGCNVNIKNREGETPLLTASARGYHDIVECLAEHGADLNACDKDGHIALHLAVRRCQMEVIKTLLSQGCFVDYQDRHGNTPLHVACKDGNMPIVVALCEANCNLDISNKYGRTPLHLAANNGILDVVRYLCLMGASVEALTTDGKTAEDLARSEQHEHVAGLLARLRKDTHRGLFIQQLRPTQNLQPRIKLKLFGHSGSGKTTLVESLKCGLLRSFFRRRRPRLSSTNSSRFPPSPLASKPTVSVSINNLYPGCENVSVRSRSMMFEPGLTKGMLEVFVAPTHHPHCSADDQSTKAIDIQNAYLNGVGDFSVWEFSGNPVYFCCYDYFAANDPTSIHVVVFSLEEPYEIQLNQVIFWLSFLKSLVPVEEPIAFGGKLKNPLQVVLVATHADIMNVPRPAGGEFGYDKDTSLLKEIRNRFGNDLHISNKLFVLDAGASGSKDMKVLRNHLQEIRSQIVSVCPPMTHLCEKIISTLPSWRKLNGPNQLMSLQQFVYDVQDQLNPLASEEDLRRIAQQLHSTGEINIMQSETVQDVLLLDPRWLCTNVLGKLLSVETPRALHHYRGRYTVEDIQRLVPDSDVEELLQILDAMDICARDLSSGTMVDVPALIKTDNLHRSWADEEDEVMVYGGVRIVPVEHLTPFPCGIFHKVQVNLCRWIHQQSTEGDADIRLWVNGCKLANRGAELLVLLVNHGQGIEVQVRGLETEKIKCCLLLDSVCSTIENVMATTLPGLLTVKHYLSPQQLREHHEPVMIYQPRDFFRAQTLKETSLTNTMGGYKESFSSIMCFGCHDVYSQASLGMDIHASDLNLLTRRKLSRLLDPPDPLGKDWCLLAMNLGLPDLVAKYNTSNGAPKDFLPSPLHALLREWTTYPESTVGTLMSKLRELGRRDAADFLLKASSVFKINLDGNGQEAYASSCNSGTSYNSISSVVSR

[12] = biological target: Death-associated protein kinase 2 (Homo sapiens) (UniProt Q9UIK4); conditions: at 1 µM
Death-associated protein kinase 2 (Homo sapiens), sequence (Q9UIK4 whole entry, looked up): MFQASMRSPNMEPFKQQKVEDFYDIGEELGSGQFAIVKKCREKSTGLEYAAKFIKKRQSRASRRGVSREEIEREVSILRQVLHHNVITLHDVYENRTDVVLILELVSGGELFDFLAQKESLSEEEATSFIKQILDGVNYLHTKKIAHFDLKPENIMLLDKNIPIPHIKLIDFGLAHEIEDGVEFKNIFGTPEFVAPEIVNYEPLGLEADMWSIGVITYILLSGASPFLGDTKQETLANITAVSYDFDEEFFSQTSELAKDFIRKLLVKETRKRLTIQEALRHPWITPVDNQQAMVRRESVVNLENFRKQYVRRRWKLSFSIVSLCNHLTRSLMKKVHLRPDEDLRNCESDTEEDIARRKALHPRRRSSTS

[13] = biological target: Death-associated protein kinase 2 (Homo sapiens) (UniProt Q9UIK4); conditions: at 10 µM
[14] = biological target: T2, Serine/threonine-protein kinase DCLK2 (Homo sapiens) (UniProt Q8N568); conditions: at 1 µM
T2 sequence (whole entry): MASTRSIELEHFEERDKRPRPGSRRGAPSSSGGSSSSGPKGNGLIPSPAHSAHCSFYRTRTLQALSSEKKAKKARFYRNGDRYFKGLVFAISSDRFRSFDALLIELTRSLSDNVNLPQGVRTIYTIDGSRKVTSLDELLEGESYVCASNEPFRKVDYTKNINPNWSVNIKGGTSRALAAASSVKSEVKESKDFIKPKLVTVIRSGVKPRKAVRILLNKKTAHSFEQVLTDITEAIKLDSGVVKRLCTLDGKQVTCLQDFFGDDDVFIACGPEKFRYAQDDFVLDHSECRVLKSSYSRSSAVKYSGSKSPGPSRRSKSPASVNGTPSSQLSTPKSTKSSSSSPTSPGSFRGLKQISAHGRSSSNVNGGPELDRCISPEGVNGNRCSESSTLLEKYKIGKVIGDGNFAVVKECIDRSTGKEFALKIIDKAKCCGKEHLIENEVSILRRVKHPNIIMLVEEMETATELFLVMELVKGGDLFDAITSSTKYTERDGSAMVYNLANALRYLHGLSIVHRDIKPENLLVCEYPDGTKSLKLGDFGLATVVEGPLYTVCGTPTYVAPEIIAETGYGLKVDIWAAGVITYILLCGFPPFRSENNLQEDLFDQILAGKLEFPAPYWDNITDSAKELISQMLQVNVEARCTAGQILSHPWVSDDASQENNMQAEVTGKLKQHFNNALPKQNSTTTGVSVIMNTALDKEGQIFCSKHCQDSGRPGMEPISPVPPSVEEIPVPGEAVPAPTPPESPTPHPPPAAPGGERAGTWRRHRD

[15] = biological target: T2, Serine/threonine-protein kinase DCLK2 (Homo sapiens); conditions: at 10 µM
[16] = biological target: T3, Discoidin domain-containing receptor 2 (Homo sapiens) (UniProt Q16832); conditions: at 1 µM
T3 sequence (whole entry): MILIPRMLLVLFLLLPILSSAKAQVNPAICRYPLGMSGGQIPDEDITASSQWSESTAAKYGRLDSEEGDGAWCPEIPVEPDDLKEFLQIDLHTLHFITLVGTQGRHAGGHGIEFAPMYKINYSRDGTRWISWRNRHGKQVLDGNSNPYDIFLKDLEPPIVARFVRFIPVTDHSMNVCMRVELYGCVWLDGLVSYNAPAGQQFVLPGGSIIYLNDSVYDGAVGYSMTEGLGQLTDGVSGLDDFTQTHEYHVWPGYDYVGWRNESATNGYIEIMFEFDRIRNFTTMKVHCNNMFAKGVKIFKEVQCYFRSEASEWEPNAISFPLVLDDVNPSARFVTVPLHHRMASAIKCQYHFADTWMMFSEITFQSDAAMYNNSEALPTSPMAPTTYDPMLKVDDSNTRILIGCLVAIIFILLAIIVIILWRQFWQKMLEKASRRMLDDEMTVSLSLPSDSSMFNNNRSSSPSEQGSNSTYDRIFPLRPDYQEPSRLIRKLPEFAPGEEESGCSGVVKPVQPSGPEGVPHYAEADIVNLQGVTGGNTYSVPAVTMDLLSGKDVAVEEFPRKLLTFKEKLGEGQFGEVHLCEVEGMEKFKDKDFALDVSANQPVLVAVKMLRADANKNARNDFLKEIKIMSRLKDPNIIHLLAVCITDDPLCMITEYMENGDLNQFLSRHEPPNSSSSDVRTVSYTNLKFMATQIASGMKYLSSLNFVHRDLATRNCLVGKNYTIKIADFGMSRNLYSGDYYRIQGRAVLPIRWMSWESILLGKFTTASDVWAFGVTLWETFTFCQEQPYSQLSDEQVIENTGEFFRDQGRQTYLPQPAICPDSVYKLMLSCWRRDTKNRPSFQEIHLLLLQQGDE

[17] = biological target: T3, Discoidin domain-containing receptor 2 (Homo sapiens); conditions: at 10 µM
[18] = biological target: T4, Myotonin-protein kinase (Homo sapiens) (UniProt Q09013); conditions: at 1 µM
T4 sequence (whole entry): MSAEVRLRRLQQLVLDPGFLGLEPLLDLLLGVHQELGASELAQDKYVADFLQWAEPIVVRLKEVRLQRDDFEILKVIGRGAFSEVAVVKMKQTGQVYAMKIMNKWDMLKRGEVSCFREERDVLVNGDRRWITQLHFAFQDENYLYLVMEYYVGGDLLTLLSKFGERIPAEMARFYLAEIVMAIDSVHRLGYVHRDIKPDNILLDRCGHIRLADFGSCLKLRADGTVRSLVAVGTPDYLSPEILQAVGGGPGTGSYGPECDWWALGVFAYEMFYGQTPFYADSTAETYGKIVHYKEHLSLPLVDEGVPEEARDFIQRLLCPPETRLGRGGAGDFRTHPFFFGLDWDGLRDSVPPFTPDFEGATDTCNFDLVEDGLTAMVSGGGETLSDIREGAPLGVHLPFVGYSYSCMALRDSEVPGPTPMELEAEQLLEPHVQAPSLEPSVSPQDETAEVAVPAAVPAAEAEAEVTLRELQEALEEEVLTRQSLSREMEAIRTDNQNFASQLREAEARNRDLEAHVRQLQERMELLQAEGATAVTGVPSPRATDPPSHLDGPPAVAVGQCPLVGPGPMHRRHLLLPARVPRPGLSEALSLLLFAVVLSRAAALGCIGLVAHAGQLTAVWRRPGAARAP

[19] = biological target: T4, Myotonin-protein kinase (Homo sapiens); conditions: at 10 µM
[20] = biological target: T5, Serine/threonine-protein kinase 17A (Homo sapiens) (UniProt Q9UEE5); conditions: at 1 µM
T5 sequence (whole entry): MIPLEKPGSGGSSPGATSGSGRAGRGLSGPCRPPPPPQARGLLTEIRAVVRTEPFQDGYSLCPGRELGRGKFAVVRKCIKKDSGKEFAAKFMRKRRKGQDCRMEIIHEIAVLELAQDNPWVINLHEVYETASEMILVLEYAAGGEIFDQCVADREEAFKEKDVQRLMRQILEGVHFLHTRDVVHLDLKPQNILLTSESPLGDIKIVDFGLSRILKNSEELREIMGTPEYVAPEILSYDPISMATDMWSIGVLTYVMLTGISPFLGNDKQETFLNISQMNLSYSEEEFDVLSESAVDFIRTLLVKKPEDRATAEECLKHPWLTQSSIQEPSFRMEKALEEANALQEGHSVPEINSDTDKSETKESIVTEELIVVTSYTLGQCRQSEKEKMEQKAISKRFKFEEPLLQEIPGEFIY

Calcium/calmodulin-dependent protein kinase type 1 (Homo sapiens), sequence (Q14012 whole entry, looked up): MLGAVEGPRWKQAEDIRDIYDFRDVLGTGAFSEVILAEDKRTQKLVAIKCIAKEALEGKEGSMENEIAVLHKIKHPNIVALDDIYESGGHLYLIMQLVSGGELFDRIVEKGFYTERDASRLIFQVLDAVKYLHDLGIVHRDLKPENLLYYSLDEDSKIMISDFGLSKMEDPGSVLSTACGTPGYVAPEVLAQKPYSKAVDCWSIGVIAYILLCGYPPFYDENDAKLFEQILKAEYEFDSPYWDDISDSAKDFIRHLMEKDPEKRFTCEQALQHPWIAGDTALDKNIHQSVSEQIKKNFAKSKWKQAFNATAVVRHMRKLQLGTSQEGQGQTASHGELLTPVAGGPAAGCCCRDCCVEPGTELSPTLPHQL

SMILES | residual activity [1] [%] | residual activity [2] [%] | residual activity [3] [%] | residual activity [4] [%] | residual activity [5] [%] | residual activity [6] [%] | residual activity [7] [%] | residual activity [8] [%] | residual activity [9] [%] | residual activity [10] [%] | residual activity [11] [%] | residual activity [12] [%] | residual activity [13] [%] | residual activity [14] [%] | residual activity [15] [%] | residual activity [16] [%] | residual activity [17] [%] | residual activity [18] [%] | residual activity [19] [%] | residual activity [20] [%]
CC(C)n1cnc2/c(=N/c3cccc(Cl)c3)nc(NCCO)[nH]c21 | 87 | 71 | 75 | 41 | 13 | 6 | 19 | 11 | 103 | 66 | 94 | 104 | 98 | 103 | 94 | 94 | 93 | 124 | 74 | –
COc1ccc(C(=O)Nc2sc3c(c2C(N)=O)CCCC3)cc1OC | 102 | 75 | 83 | 73 | 86 | 66 | 86 | 66 | 107 | 85 | 86 | 90 | 105 | 86 | 61 | 101 | 98 | 113 | 127 | 125
Cn1cnc2cc3c(Nc4cccc(Br)c4)ncnc3cc21 | 103 | 54 | 93 | 89 | 85 | 43 | 97 | 52 | 105 | 86 | 99 | 96 | 113 | 102 | 110 | 75 | 60 | 112 | 111 | 64
O=C1Nc2ccccc2/C1=C1/Nc2ccccc2/C1=N\OCCC(O)CO (centres undefined) | 64 | 15 | 27 | 4 | 6 | 0 | 6 | 1 | 15 | 9 | 43 | 49 | 12 | 99 | 35 | 76 | 46 | 115 | 69 | 5
NC(=O)c1ccc2[nH]c(-c3ccc(Oc4ccc(Cl)cc4)cc3)nc2c1 | 94 | 92 | 87 | 43 | 92 | 58 | 91 | 61 | 108 | 108 | 98 | 101 | 102 | 111 | 182 | 98 | 102 | 107 | 83 | 58
CO[C@H]1C[C@@H]2CC[C@@H](C)[C@@](O)(O2)C(=O)C(=O)N2CCCC[C@H]2C(=O)O[C@H]([C@H](C)C[C@@H]2CC[C@@H](O)[C@H](OC)C2)CC(=O)[C@H](C)/C=C(\C)[C@@H](O)[C@@H](OC)C(=O)[C@H](C)C[C@H](C)/C=C/C=C/C=C/1C | 108 | 84 | 92 | 79 | 103 | 96 | 109 | 99 | 131 | 119 | 108 | 93 | 110 | 137 | 360 | 115 | 110 | 145 | 139 | 113
O=C(O)c1ccc2c3c1cccc3c(=O)n1c3ccccc3nc21 | 108 | 117 | 88 | 51 | 88 | 31 | 80 | 31 | 94 | 21 | 47 | 31 | 1 | 117 | 68 | 99 | 101 | 92 | 83 | 42
